“And” between values parts separate entries of the source, which are not always exact repeats. Identical values can stand only once. The campaign covered roughly 5,500 compounds. About 2,000 (36%) were called active. Not shown: some 18% with an inconclusive outcome. Rule as the data show it: active = normalized growth mostly below about 0.91 (no sharp cut-off); inconclusive = no clear call, values can overlap the other calls; inactive = mostly above about 0.92. The list shows a part of the results.
Assay: chemical genetic growth profiling, strain panel (AID 1159580);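 also: tested at 20 µM; growth read once vehicle control cultures reached saturation at 30 °C; 1 = growth at the plate median or of vehicle wells; lower values mean less growth of the strain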
Conditions: S. cerevisiae deletion strains, growth OD

Measured: normalized growth

CCc1cc(C(N)=S)ccn1
inactive: locus YAL021C, strain ccr4, active compounds read low 1 | locus YAL026C, strain drs2, active compounds read low 1 | locus YAL030W, strain snc1, active compounds read low 0.994 | locus YBL061C, strain skt5, active compounds read low 1.01 | locus YBR009C, strain hhf1, active compounds read low 1 | locus YBR021W, strain FUR4, active compounds read low 1.06 | locus YBR023C, strain chs3, active compounds read low 1.02 | locus YBR171W, strain sec66, active compounds read low 1 | locus YBR229C, strain ROT2, active compounds read low 0.953 | locus YBR231C, strain swc5, active compounds read low 1.04 | locus YBR279W, strain paf1, active compounds read low 1 | locus YCL011C, strain gbp2, active compounds read low 1.01 | locus YCL016C, strain dcc1, active compounds read low 1 | locus YCL061C, strain MRC1, active compounds read low 1.01 | locus YCL069W, strain vba3, active compounds read low 0.991 | locus YCR088W, strain abp1, active compounds read low 1 | locus YDL005C, strain med2, active compounds read low 1 | locus YDL035C, strain GPR1, active compounds read low 1.01 | locus YDL040C, strain nat1, active compounds read low 0.998 | locus YDL074C, strain BRE1, active compounds read low 0.991 | locus YDL101C, strain DUN1, active compounds read low 0.981 | locus YDL134C, strain PPH21, active compounds read low 0.985 | locus YDL185W, strain tfp1, active compounds read low 0.976 | locus YDL192W, strain arf1, active compounds read low 0.981 | locus YDR001C, strain nth1, active compounds read low 1 | locus YDR069C, strain doa4, active compounds read low 0.978 | locus YDR101C, strain arx1, active compounds read low 0.93 | locus YDR137W, strain rgp1, active compounds read low 1.02 | locus YDR150W, strain NUM1, active compounds read low 0.983 | locus YDR159W, strain sac3, active compounds read low 0.953 | locus YDR162C, strain NBP2, active compounds read low 1 | locus YDR195W, strain ref2 0.979 | locus YDR297W, strain sur2, active compounds read low 1 | locus YDR318W, strain mcm21, active compounds read low 1 | locus YDR334W, strain swr1, active compounds read low 1.01 | locus YDR335W, strain msn5, active compounds read low 0.996 | locus YDR388W, active compounds read low 0.995 | locus YDR392W, strain spt3, active compounds read low 0.938 | locus YDR502C, strain sam2, active compounds read low 0.98 | locus YEL003W, strain gim4, active compounds read low 0.998 | locus YEL037C, strain rad23, active compounds read low 0.999 | locus YEL061C, strain CIN8 (second series), active compounds read low 0.994 | locus YEL061C, strain CIN8, active compounds read low 0.959 | locus YER015W, strain faa2, active compounds read low 1.01 | locus YER016W, strain bim1, active compounds read low 0.957 | locus YER110C, active compounds read low 0.98 | locus YER111C, strain swi4, active compounds read low 0.996 | locus YER155C, strain BEM2 (second series), active compounds read low 0.943 | locus YER155C, strain BEM2, active compounds read low 0.99 | locus YER167W, strain BCK2, active compounds read low 0.994 | locus YFR010W, strain ubp6, active compounds read low 1 | locus YGL078C, strain dbp3, active compounds read low 0.986 | locus YGL086W, strain mad1, active compounds read low 0.964 | locus YGL167C, strain pmr1, active compounds read low 1 | locus YGL173C, strain kem1, active compounds read low 0.995 | locus YGL227W, strain vid30, active compounds read low 1.01 | locus YGL240W, strain doc1, active compounds read low 0.978 | locus YGL248W, strain PDE1, active compounds read low 0.989 | locus YGL253W, strain hxk2, active compounds read low 1.01 | locus YGR135W, strain pre9, active compounds read low 1.05 | locus YGR252W, strain gcn5, active compounds read low 1.14 | locus YHR013C, strain ard1, active compounds read low 1.05 | locus YHR027C, strain rpn1, active compounds read low 1.01 | locus YHR030C, strain SLT2, active compounds read low 0.997 and 1.11 | locus YHR079C, strain IRE1 (second series), active compounds read low 0.993 | locus YHR079C, strain IRE1, active compounds read low 1.08 | locus YHR094C, strain hxt1, active compounds read low 0.987 | locus YHR129C, strain ARP1, active compounds read low 0.991 | locus YHR142W, strain chs7, active compounds read low 1.02 | locus YHR200W, strain rpn10, active compounds read low 0.98 | locus YIL066C, strain RNR3, active compounds read low 0.965 | locus YIL073C, strain SPO22, active compounds read low 1.08 | locus YIL125W, strain kgd1, active compounds read low 0.981 | locus YIR030C, strain dcg1, active compounds read low 0.99 | locus YJL092W, strain hpr5, active compounds read low 1.01 | locus YJL095W, strain BCK1 (second series), active compounds read low 1 | locus YJL095W, strain BCK1, active compounds read low 0.964 and 1.07 | locus YJL115W, strain asf1, active compounds read low 1.01 | locus YJL129C, strain trk1, active compounds read low 1.03 | locus YJL134W, strain LCB3, active compounds read low 0.991 | locus YJL154C, strain vps35, active compounds read low 0.995 | locus YJL164C, strain tpk1, active compounds read low 1.02 | locus YJL166W, strain qcr8, active compounds read low 1.04 | locus YJL168C, strain set2, active compounds read low 0.991 | locus YJL187C, strain SWE1 (second series), active compounds read low 0.941 | locus YJL187C, strain SWE1, active compounds read low 1.01 | locus YJR043C, strain POL32, active compounds read low 0.983

— PubChem BioAssay AID1159580 (chemical genetic matrix, 2015)
